# Data: PubChem BioAssay (EPA / NIEHS)
# Calls of active or inactive are those of the source. Rule for the calls: active = hit-call score of the fitted dose curve at least 0.9, where 1 is the maximum; inactive = score below 0.9.
# Read-out: Vascular cell adhesion molecule 1 (VCAM1), VCAM1 (gene 7412)
# Assay: BSK_MyoF_VCAM1: BioMAP Diversity Plus: MyoF Assay for Vascular cell adhesion molecule 1 (VCAM1) Biomarker Activity (AID 2284231)
# Settings: primary human lung fibroblasts
# Procedure: BSK_MyoF is a cell-based, multiplexed-readout assay that uses lung fibroblasts, […], with measurements taken at 24 hours after chemical dosing in a microplate: 96-well plate.BSK_MyoF_VCAM1 is an assay component measured in the BSK_MyoF assay. It measures VCAM-1 antibody related to regulation of gene expression using ELISA technology.Data from the assay component BSK_MyoF_VCAM1 was analyzed at the endpoint, BSK_MyoF_VCAM1, in the positive analysis fitting direction relative to DMSO as the negative control and baseline of activity. Using a type of binding reporter, gain or loss-of-signal activity can be used to understand protein changes. To generalize the intended target to other relatable targets, this assay endpoint is annotated to the 'cell adhesion molecules' intended target family, where the subfamily is 'Immunoglobulin CAM'.
# The levels of cell surface (or secreted, indicated by the prefix "s") biomarker endpoints were measured by ELISA. Overt cytotoxicity to cells in confluent adherent cultures (all systems other than the BT system) was assessed by measuring total protein levels using sulforhodamine B (SRB) staining in parallel cultures at the time of biomarker measurements, indicated as SRB endpoints. For proliferation assays for adherent cell types, individual cell types are cultured at sub-confluence and relative cell numbers quantified by SRB staining at time points optimized for each system (48 h: 3C and CASM3C systems; 72 h: BT and HDF3CGF systems; 96 h: SAg system). SRB was performed by staining cells with 0.1% SRB after fixation with 10% TCA and reading wells at 560 nm.Viability and proliferation of PBMC (T cells) was quantified by Alamar Blue reduction for the SAg and BT systems. For PBMC viability (referred to as PBMC Cytotoxicity within the assay endpoint names), cells were plated (75,000/well in a 96-well plate) and then chemical samples added for 1 h before addition of activators, SEB and TSST-1 (20 ng/mL final concentration each). Cells were incubated for 90 h. Then, Alamar Blue (20 uL/well) (Invitrogen, Cat DAL1100) was added for 6 h, and the plates were read with a fluorescence microplate reader at 546/580 nm (excitation/emission). For PBMC proliferation, cells were plated and activated as above but incubated for only 16 h prior to addition of Alamar Blue. Plates were read after 6 h.
SMILES,AC50,outcome
Cc1ccccc1OP(=O)(Oc1ccccc1)Oc1ccccc1,33 µM (active),–
CCC(C)(C#N)N=NC(C)(C#N)CC (stereo not given),–,inactive
C[C@]12CC[C@@H](O)C[C@@H]1CC[C@@H]1[C@@H]2CC[C@]2(C)C(=O)CC[C@@H]12,–,inactive
Cc1cccc(OP(=O)(Oc2cccc(C)c2)Oc2cccc(C)c2)c1,–,inactive
O=[N+]([O-])c1cccc2ccccc12,–,inactive
OC(Cc1ccccc1Cl)(Cn1cncn1)C1(Cl)CC1 (stereo not given),–,inactive
CCN(CC)C(=O)C(Cl)=C(C)OP(=O)(OC)OC,–,inactive
CCOP(=S)(OCC)SCS(=O)(=O)C(C)(C)C,–,inactive
Cc1ccc2nc3sc(=O)sc3nc2c1,7.88 µM (active),–
Oc1cccc(-c2ccccc2)c1,32.3 µM (active),–
O=c1oc2ccccc2c(O)c1C(CC(O)c1ccc(-c2ccc(Br)cc2)cc1)c1ccccc1 (stereo not given),6.21 µM (active),–
CCOP(=S)(OCC)OP(=S)(OCC)OCC,–,inactive
c1ccc2sc(SNC3CCCCC3)nc2c1,–,inactive
Cc1ccccc1OP(=O)(Oc1ccccc1C)Oc1ccccc1C,11.4 µM (active),–
Cc1cc(Cl)ccc1N,–,inactive
O=C(O)COc1cc(Cl)c(Cl)cc1Cl,–,inactive
O=S(=O)(c1ccc(Cl)cc1)c1cc(Cl)c(Cl)cc1Cl,–,inactive
O=S(=O)(C(Cl)(Cl)Cl)C(Cl)(Cl)Cl,3.12 µM (active),–
O=C1C=CC(=O)c2ccccc21,3.72 µM (active),–
Nc1ccc(N)cc1,–,inactive

SMILES,AC50,outcome
O=C(CCl)NCO,–,inactive
C#CCOC(=O)/C=C(C)/C=C/CC(C)CCCC(C)C (stereo not given),20 µM (active),–
CCOC(=O)CC(=O)CCl,–,inactive
C=CC(Cl)CCl (stereo not given),4.05 µM (active),–
N#CCCC(Br)(C#N)CBr (stereo not given),13.9 µM (active),–
CC(C)(C)c1cc([N+](=O)[O-])cc(C(C)(C)C)c1O,–,inactive
Cc1cc(C(C)(C)c2ccc(O)c(C)c2)ccc1O,16.4 µM (active),–
CC(C=O)Cc1ccc2c(c1)OCO2 (stereo not given),–,inactive
Cc1cc(Cl)ccc1OC(C)C(=O)O (stereo not given),–,inactive
CC(C)=CC1C(C(=O)OCc2cccc(Oc3ccccc3)c2)C1(C)C (stereo not given),–,inactive
Oc1ccc(Cc2ccc(O)cc2)cc1,–,inactive
Cc1ccc(OP(=O)(Oc2ccc(C)cc2C)Oc2ccc(C)cc2C)c(C)c1,–,inactive
c1ccc(-c2cccc(-c3ccccc3)c2)cc1,29.1 µM (active),–
CCOC(=O)CCN(SN(C)C(=O)Oc1cccc2c1OC(C)(C)C2)C(C)C,33.1 µM (active),–
CCOC(=O)C(SP(=S)(OC)OC)c1ccccc1 (stereo not given),–,inactive
NC(=O)CCl,–,inactive
O=[N+]([O-])c1ccc(Nc2ccccc2)cc1,–,inactive
[Cl][Sn]([c]1ccccc1)([c]1ccccc1)[c]1ccccc1,0.0907 µM (active),–
CCCCCCCCCCCCN(C)C,–,inactive
CC(C)(COCC1CO1)COCC1CO1 (stereo not given),–,inactive
